# HepG2 viability = counter-screen for TGF-b inhibitors: cytotoxicity in HepG2 cells; HepG2 CAGA-GFP viability, ATP luminescence, 18 h; Potency, µM (titrated, usually from 46.1 µM), for the others: at the top dose activity change, negative = cytotoxicity, actives largely listed as cytotoxic; 410,000 compounds, 0.76% hits; note: potency is the fitted concentration of half-maximal effect
#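 CellTiter-Glo luminescence gave cytotoxicity after 18 hours at 37 degrees C. The cells were HepG2 CAGA-GFP in 1% FBS DMEM, stimulated with 500 pg/mL TGF-beta after compound addition. %Activity was normalised to no-cell wells (complete cell-killing) and DMSO (no toxicity), and curves were fitted and classified.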
# TDP1 cell noCPT = qHTS for Inhibitors of human tyrosyl-DNA phosphodiesterase 1 (TDP1): qHTS in cells in absence of CPT; DT40 Tdp1-/- hTDP1 cells, no CPT, ATP luminescence, 48 h; Potency, µM (doses to about 46.2 µM), for the others: top-dose activity change, negative = growth inhibition, most hits filed as inhibitors; 420,000 compounds, 15% hits; AID 686978, 2013; note: potency is the fitted concentration of half-maximal effect; % is set by controls: 0 for no effect and ±100 for the full control effect; nearly all actives have a fitted effect of over 55% in size
#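 DT40 Tdp1-/-;hTDP1 cells, no CPT (DMSO vehicle only), 400 cells/well; compounds pin-transferred; ≥48 hr, 37 °C; CellTiter-Glo 30 min RT dark, luminescence read.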
# DT40 TDP1 CPT = growth inhibition of DT40 Tdp1-/-;hTDP1 cells with camptothecin (screen for TDP1 inhibitors) | chicken DT40 Tdp1-/-;hTDP1 cells + 20 nM CPT, ATP luminescence, 48 h | Potency, µM (doses to about 46.2 µM), for inactives: at the highest dose activity change, negative = growth inhibition, most hits filed as inhibitors | 420,000 compounds, 12% hits; note: potency is the fitted concentration of half-maximal effect; % is set by controls: 0 for no effect and ±100 for the full control effect; nearly all actives have a fitted effect of over 55% in size
#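 Cell growth measured by CellTiter-Glo luminescence after a minimum 48 h, 37 C compound exposure with 20 nM CPT in Tdp1-knockout DT40 cells stably expressing hTDP1, seeded 400/well; qHTS titration format.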
# TGFb inhibitor = blocks TGF-b signaling; Potency, µM (top dose mostly 46.1 µM), for inactives: at the top dose activity, negative = inhibition, usual class: inhibitors; HepG2 CAGA-GFP TGF-b/SMAD3 reporter, GFP fluorescence, 18 h; TGF-beta stimulated, 500 pg/mL final; 410,000 compounds, 1.2% hits; note: potency is the fitted concentration of half-maximal effect; % is set by controls: 0 for no effect and ±100 for the full control effect; nearly all actives have a fitted effect of over 65% in size
#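 Read-out: total well GFP (ex488/em500-530) summed from mean per-cell fluorescence. Cells: HEPG2 CAGA-GFP, 1% FBS DMEM, 18 h at 37 degrees C with 500 pg/mL final TGF-beta. Unstimulated wells served as the full-inhibition control; stimulated DMSO wells = 0%.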
# IL-1B inflam inh = blocks inflammasome-driven IL-1 beta release | AID 743279 | THP-1 LPS/ATP IL-1B secretion, AlphaLISA, 16 h; stronger effect = lower value | 360,000 compounds, 4.7% hits | activity change, % at 57.5 µM; in the data active = activity change below about -50%; inconclusive = mostly about -30% to -49%; note: % is set by controls: 0 for no effect and ±100 for the full control effect
#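 Secreted IL-1B measured by AlphaLISA bead assay after 16 h compound exposure of THP-1 cells; compounds (final up to 57.5 uM) added 1 h before LPS (250 ng/mL) and ATP (1.25 mM) stimulation; lower signal means less secretion.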
# TDP1 block = inhibitors of human tyrosyl-DNA phosphodiesterase TDP1; Q9NUW8; recombinant TDP1, AlphaScreen DNA substrate cleavage; Potency, µM (doses to about 130 µM), inactives show top-dose activity change, negative = inhibition, hits mostly inhibitors; 350,000 compounds, 0.28% hits; AID 485290; note: potency is the fitted concentration of half-maximal effect; % is set by controls: 0 for no effect and ±100 for the full control effect; nearly all actives have a fitted effect of over 40% in size
# Target sequence (Q9NUW8 whole entry, looked up): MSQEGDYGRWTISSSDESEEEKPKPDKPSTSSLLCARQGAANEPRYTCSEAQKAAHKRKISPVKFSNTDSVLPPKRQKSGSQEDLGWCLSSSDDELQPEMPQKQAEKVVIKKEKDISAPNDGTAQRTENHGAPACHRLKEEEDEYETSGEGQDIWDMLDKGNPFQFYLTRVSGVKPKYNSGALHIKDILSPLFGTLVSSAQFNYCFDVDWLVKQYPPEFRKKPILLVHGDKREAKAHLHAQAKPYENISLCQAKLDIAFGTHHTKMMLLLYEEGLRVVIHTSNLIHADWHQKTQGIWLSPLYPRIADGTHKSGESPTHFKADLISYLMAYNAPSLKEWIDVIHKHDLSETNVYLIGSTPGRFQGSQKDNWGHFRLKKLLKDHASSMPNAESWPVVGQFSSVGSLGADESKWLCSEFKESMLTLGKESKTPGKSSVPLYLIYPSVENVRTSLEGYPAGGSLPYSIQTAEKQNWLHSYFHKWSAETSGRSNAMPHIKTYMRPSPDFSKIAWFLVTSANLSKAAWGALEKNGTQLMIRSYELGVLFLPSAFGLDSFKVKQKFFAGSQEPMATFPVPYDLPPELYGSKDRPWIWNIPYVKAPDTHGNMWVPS
#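 Compounds were preincubated with Tdp1 (1 nM final) for 15 min at room temperature before substrate (15 nM final) started a 5 min reaction; beads (10 ug/ml final) were then added for 10 min before AlphaScreen detection.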
# Starred values were filed as active, the others as inactive; ? = inconclusive; nt = no result given; [ ] = remark or other dose. Shown are actives, neighbours in structure and some others; about 18% of the full set was active somewhere. Unless noted, calls come from the whole dose curve; as a rule, active = well fitted curve in the direction sought with a large enough effect; inconclusive = small, poorly fitted or top-dose-only effect, or another doubt; inactive = no such curve, though single readings can be large; an effect the other way counts as inactive or inconclusive.
SMILES,HepG2 viability,TDP1 cell noCPT,DT40 TDP1 CPT,TGFb inhibitor,IL-1B inflam inh,TDP1 block
Cn1cnnc1SCC(=O)N1CCN(C(=O)c2ccco2)CC1,1%,-1%,23%,4%,0,-1%
CCOC(=O)c1cccc(NC(=O)c2cc3cc4cc(OC)ccc4nc3s2)c1,-7%,?,?,5%,nt,-2%
Cc1csc(NC(=O)c2sc3nc(-c4cccs4)ccc3c2N)n1,-57%,25µM*,?,8%,-72*,6%
COc1ccccc1-c1nnc2n(CCc3ccccc3)c(=O)c3ccccc3n12,-39%,?,?,-4%,nt,3%
Cc1ccc(-n2cc(CNC(C)Cn3cncn3)c(-c3ccc(F)cc3)n2)cc1 (stereo not drawn),-40%,?,?,-13%,?,5%
COC(=O)[C@H](C(C)C)N(Cc1ccccc1)S(=O)(=O)CCN1CCCC1,-25%,?,?,-6%,-6,0%[56.1 µM]
CCN(CC)c1nc(N)c2c(N)nc(OC)cc2c1C#N,-28%,23µM*,15µM*,?,-2,nt
COc1ccc2nc(SCC(=O)NCc3ccc(OC)c(OC)c3)[nH]c2c1,-30%,-27%,-12%,-12%,13,17%
CCc1cc(-c2n[nH]c(C)c2-c2ccc3c(c2)OCCO3)c(O)cc1O,nt,nt,nt,nt,nt,16%
O=C(NC(=S)N1CCN(c2ccc(F)cc2)CC1)C12CC3CC(CC(C3)C1)C2,18%,?,?,-10%,-2,3%
O=C(/C=C/c1cccnc1)c1ccc(NC(=O)c2cccc(Br)c2)cc1,-13%,3.2µM*,7.1µM*,7%,-25,0%
CN(C)c1cc(N/N=C/c2ccc(Cl)cc2)nc(N(C)C)n1,-47%,18µM*,?,?,-3,7%
Cc1ccc(Cl)cc1NC(=O)C(C)n1nnc2sc3c(c2c1=O)CCCC3 (stereo not drawn),5%,16µM*,26µM*,3%,nt,0%
CN1CCN(C(c2ccccn2)c2cc(Cl)c3cccnc3c2O)CC1 (stereo not drawn),-13%,6.5µM*,6.5µM*,?,27,8%
COc1ccc2nc(N=NC3=C(O)CC(C)(C)CC3=O)sc2c1,-12%,5.8µM*,5.2µM*,3%,141,10%
[O-]/C(=C(\C(=S)Nc1ccc(SC(F)F)cc1)[n+]1ccccc1)c1ccc(Cl)cc1Cl,-28%,10µM*,10µM*,-29%,-69*,8%
N#CC(c1nc2ccccc2nc1N1CCOCC1)S(=O)(=O)c1ccccc1 (stereo not drawn),-7%,29µM*,-7%,-17%,nt,3%
Cc1ccc(C(=O)N2CCN(c3ccc4c(c3)C3CC4CCN3C(=O)OCc3ccccc3)CC2)cc1 (stereo not drawn),2%,15µM*,16µM*,?,-4,nt
Cc1nc2nc(SCC(=O)Nc3cccc(Cl)c3)nn2c(C)c1Cc1ccccc1,-19%,?,?,-2%,nt,3%
CCCCCCCCN1C(=O)[C@H](CC(=O)NCC23CC4CC(CC(C4)C2)C3)C[C@@]2(C(=O)OCC)CCC=C12,nt,16µM*,-88%,nt,-19,nt
CN(C)CCC(=O)c1ccc(Cl)cc1,-14%,4.6µM*,2.6µM*,-6%,-5,-2%
COc1cc(OC)c(NC(=O)c2nnn(Cc3ccc(C)cc3)c2N)cc1Cl,-17%,12µM*,18µM*,-29%,nt,5%
N#C/C(=C\c1cn(Cc2ccccc2)c2ccccc12)C(=O)NCc1ccco1,-22%,?,?,-1%,-3,-1%
Cc1ccc(C)c(N2CCN(c3nc4ccccc4n4nnnc34)CC2)c1,-6%,?,?,nt,nt,5%
CNC(=S)N(Cc1ccc(Cl)cc1)Cc1cccs1,-14%,16µM*,?,-26%,nt,-3%
SMILES,HepG2 viability,TDP1 cell noCPT,DT40 TDP1 CPT,TGFb inhibitor,IL-1B inflam inh,TDP1 block
Cc1cccc(Oc2nc3c(C)cccn3c(=O)c2/C=C(\C#N)c2nc3ccccc3[nH]2)c1,-2%,-5%,-13%,30%,nt,3%
Cc1ccc2c(Cl)cc(Cl)c(OCC(=O)Nc3cccc(S(=O)(=O)N(C)C)c3)c2n1,0%,21µM*,?,11%,24,2%
CCC(CO)Oc1cc(NCc2ccc(C(C)(C)C)cc2)c2ncn(C(C)C)c2c1 (stereo not drawn),-88%,15µM*,13µM*,?,35,7%
CCN1C(=O)C(O)(CC(=O)c2ccc(-n3cccc3)cc2)c2ccccc21 (stereo not drawn),7%,?,?,-13%,-21,5%
O=C(Nc1ccc(F)cc1)N1CCN(C/C=C/c2ccccc2)CC1,-7%,29µM*,?,-28%,-14,4%
CC(=O)Nc1ccc(S(=O)(=O)NCCC(=O)N2CCc3ccccc32)cc1,-33%,-23%,8%,9%,5,12%
Nc1nc(N)nc(-c2cc(F)ccc2O)n1,0%,?,?,?,-99*,-1%
CCN(CC)C(=O)c1ccc(-c2nnc(Nc3ccc(O)cc3)c3ccccc23)cc1,0%,?,-109%,-12%,-11,nt
Cc1noc(C)c1NC(=O)N(C)C[C@H]1OCCCC[C@@H](C)Oc2ccc(NC(=O)c3ccccc3)cc2C(=O)N([C@H](C)CO)C[C@@H]1C,-10%,-19%,?,19%,-14,nt
CC(C)(C)c1ccc(/C=N/Nc2nncn2N)cc1,3.5µM*,-3%,-19%,-10%,-23,nt
COc1cccc(C2CC(=O)N3CN(C4CCCCC4)CSC3=C2C#N)c1 (stereo not drawn),-24%,?,?,-1%,nt,-2%
O=S(=O)(N/N=C/c1cn(Cc2ccccc2)c2ccccc12)c1ccccc1,-55%,-2%,-11%,?,-9,8%
CCOC(=O)c1cnc(N2CCN(c3ccccc3)CC2)[nH]c1=O,10%,-11%,7%,0%,8,nt
CC(=O)N1CCOc2cc(S(=O)(=O)NCc3ccc(C)cc3)c(Cl)cc21,-20%,nt,nt,-10%,nt,nt
CC(C)c1ccc(NS(=O)(=O)c2ccc3c(c2)oc(=O)n3C)cc1,-7%,?,18µM*,-1%,16,nt

# Assay outcomes: PubChem, National Center for Advancing Translational Sciences (NCATS)
